Experiment [1] is described as follows: A CellTox Green Cytotoxicity Assay to monitor cytotoxicity in HEK293 cells - 16 hour (AID 1224888). Further: nearly all actives have a fitted effect of over 35% in size. Summed up: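 Cells (HEK293, 600/well) and dye reagent are dispensed together. After 5 h at 37 C, 23 nL compound is pinned in. Plates stay at 37 C for 40 h with fluorescence read at 0h, 8h, 16h, 24h, 32h and 40h.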
The nature of experiment [2]: qHTS RealTime-Glo MT Cell Viability Assay in HepG2 cells - 0 hour (AID 1224889). Further: nearly all actives have a fitted effect of over 50% in size. An outline of the steps:
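Cells + NanoLuc/prosubstrate dispensed (600 cells/well) → 5 h at 37 C/5% CO2 → compounds in DMSO transferred → 40 h incubation at 37 C, luminescence read at 0, 8, 16, 24, 32, 40 h.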
A general note: qHTS replaces the single test concentration by a dilution series.

The nature of experiment [3]: A CellTox Green Cytotoxicity Assay to monitor cytotoxicity in HepG2 cells - 8 hour (AID 1224890). Further: nearly all actives have a fitted effect of over 45% in size. Summed up:
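Cells and non-lytic dye reagent are dispensed together (600 HepG2 cells/well) and incubated 5 h before DMSO compound transfer. Kinetic fluorescence is then recorded in the same wells during 40 h at 37 C.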

Experiment [4] in a line: qHTS assay to identify small molecule antagonists of the estrogen receptor alpha (ER-alpha) signaling pathway using the BG1 cell line in the presence of 0.1 nM 17-beta-estradiol - cell viability counter screen (AID 1259241). Further: nearly all actives have a fitted effect of over 40% in size. An outline of the steps: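 CellTiter-Fluor read (30 min, 37C) on ER-alpha/ERE-luc VM7Luc4E2 cells; 22 hr compound treatment; agonist 0.1 nM E2 final; same-well multiplex.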

Experiment [5] is described as follows: qHTS assay to identify small molecule antagonists of the androgen receptor (AR) signaling pathway using the MDA cell line in the presence of 0.5 nM R1881 - cell viability counter screen (AID 1259242). Further: nearly all actives have a fitted effect of over 45% in size. An outline of the steps:
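Steps: plate MDA-kb2 cells, rest 5 hr at 37C without CO2; pin in compounds in DMSO; add R1881 to 0.5 nM final; incubate 16 hr; add CellTiter-Fluor, 30 min; read fluorescence.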

Experiment [6] can be described thus: qHTS assay to identify small molecule HDAC inhibitors (AID 1259364). Further: potency means the concentration at half of the fitted maximal effect.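 Further: wild-type HCT-116 cells with endogenous class I/II HDAC activity; nearly all actives have a fitted effect of over 45% in size.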 An outline of the steps: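 Cells (HCT-116, wild type) are seeded at 1,500 per well, incubated overnight, treated with compound in DMSO for 2 hr, then developed with HDAC-Glo I/II reagent for 30 min at room temperature.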
Experiment [7] is described as follows: qHTS assay to identify small molecule HDAC inhibitors - cell viability counter screen (AID 1259365). Further: series mostly up to about 92 µM; nearly all actives have a fitted effect of over 50% in size. An outline of the steps: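 To flag cytotoxic hits, 1,500 wild-type HCT-116 cells per well, plated the day before, receive test compounds for 2hr at 37 C before CellTiter-Glo reagent and a luminescence read.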
A short description of experiment [8]: qHTS assay to identify small molecule phospholipidosis (PLD) inducers (AID 1259344; active means well fitted curve in the direction sought with a large enough effect; an effect the other way counts as inactive or inconclusive). An outline of the steps:
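Accumulated phospholipid, stained red by LipidTOX during 24 h compound treatment of HepG2 cells at 37 C, is quantified from images as pit number and intensity, normalised per cell using Hoechst-stained nuclei.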

The target in experiment [9] is Estrogen receptor (Homo sapiens) (UniProt P03372). Description: qHTS assay to identify small molecule antagonists of the estrogen receptor alpha (ER-alpha) signaling pathway using the BG1 cell line in the presence of 0.1 nM 17-beta-estradiol (AID 1259244). Further: nearly all actives have a fitted effect of over 50% in size. An outline of the steps:
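Antagonist mode: compounds in DMSO are pinned onto VM7Luc4E2 reporter cells, 0.1 nM final 17beta-estradiol is added, and after 22 h at 37C luciferase luminescence is measured with ONE-Glo.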

A number with no mark means an inactive call. Results filed as inconclusive are left out. Active and inactive are the calls of the source. Unless noted, the call rests on the fitted dose curve; in most records, active means well fitted curve in the direction sought with a large enough effect in the repeat runs; inconclusive means weak or mixed curves; inactive means no such curve, though single readings can be large; an effect the other way counts as inactive or inconclusive.

Estrogen receptor (Homo sapiens), sequence (P03372 whole entry, looked up): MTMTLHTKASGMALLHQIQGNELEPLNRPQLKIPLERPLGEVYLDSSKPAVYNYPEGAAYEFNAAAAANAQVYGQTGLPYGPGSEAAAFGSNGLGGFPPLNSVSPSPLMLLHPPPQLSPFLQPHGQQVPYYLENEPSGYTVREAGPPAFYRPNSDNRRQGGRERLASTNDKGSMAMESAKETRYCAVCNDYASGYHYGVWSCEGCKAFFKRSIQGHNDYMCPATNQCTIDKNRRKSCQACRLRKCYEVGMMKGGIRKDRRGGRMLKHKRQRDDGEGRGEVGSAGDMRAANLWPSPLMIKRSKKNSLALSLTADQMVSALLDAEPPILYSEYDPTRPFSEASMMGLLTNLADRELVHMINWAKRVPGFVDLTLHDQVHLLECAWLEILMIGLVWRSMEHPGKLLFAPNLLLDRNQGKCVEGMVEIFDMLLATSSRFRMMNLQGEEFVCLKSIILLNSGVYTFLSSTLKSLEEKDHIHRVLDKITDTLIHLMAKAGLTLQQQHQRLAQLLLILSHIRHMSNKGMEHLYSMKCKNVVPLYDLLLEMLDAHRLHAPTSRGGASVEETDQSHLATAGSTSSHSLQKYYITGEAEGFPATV

In the case of `CC(C)(C)OC=O`, the Potency entry in [1], in [2], in experiment [3] and in experiment [6] was “inactive” each time. Also, the outcome in experiment [4], in experiment [5] and in [7] was inactive.
Turning to `CNCCc1ccccn1`, the Potency entry in experiment [1], in experiment [2], in experiment [3], in [8] and in experiment [6] was “inactive” throughout. Further, the result in experiment [4], in experiment [5] and in experiment [7] was inactive.
In the case of `CCCC[O][Al]([O]CCCC)[O]CCCC`, the Potency result in [1], in experiment [2], in experiment [3] and in experiment [6] was “inactive” throughout. Further, the outcome in [4], in experiment [5] and in [7] was inactive.
With `NCC1CCC(C(=O)Oc2ccc(CCC(=O)O)cc2)CC1` (stereo not given), the Potency result in experiment [1], in experiment [2], in [3] and in experiment [8] was “inactive” throughout. Moreover, the outcome in experiment [4], in experiment [5] and in [7] was inactive. For the same molecule, the Potency in experiment [6] is 8.41 µM (active).
On to `COC(=O)C(c1ccccc1Cl)N1CCc2sccc2C1` (stereo not given), for which the Potency result in experiment [1], in [2], in experiment [3], in experiment [8] and in [6] was “inactive” throughout. The outcome in [4], in experiment [5] and in experiment [7] was inactive.
On to `COc1ccc2cc(CCC(C)=O)ccc2c1`, for which the Potency entry in [1], in experiment [2], in experiment [3] and in experiment [8] was “inactive” each time. Moreover, the result in [4], in experiment [5] and in experiment [7] was inactive.
In the case of `O=c1[nH]c(=O)c2cn[nH]c2[nH]1`, the Potency result in experiment [1], in experiment [2], in experiment [3] and in experiment [6] was “inactive” each time. Further, the outcome in experiment [4], in experiment [5] and in experiment [7] was inactive.
Regarding `Cc1cc(C)c(C)c(C)c1`, the Potency entry in experiment [1], in [2], in experiment [3] and in experiment [6] was “inactive” in each case. The result in experiment [4], in [5] and in experiment [7] was inactive.
`CCCC(C)C(O)CC` (stereo not given): the Potency result in experiment [1], in [2], in experiment [3] and in experiment [6] was “inactive” throughout. Further, the result in experiment [4], in experiment [5] and in [7] was inactive.
As for `C=CC(C)(CCC=C(C)C)OC(=O)C(C)C` (stereo not given), the Potency entry in experiment [1], in experiment [2], in [3] and in [6] was “inactive” throughout. Besides, the outcome in [4], in [5] and in experiment [7] was inactive.
As to `CNC(=O)c1c(I)c(NC(C)=O)c(I)c(C(=O)O)c1I`, the Potency entry in experiment [1], in [2], in experiment [3] and in [6] was “inactive” in each case. For the same molecule, the result in experiment [4], in [5] and in experiment [7] was inactive.
With `CC1(C)S[C@@H]2[C@H](NC(=O)Cc3ccccc3)C(=O)N2[C@H]1C(=O)O` (tested in a mixture with another compound), the Potency entry in experiment [1], in [2], in [3], in experiment [8] and in experiment [6] was “inactive” each time. Further, the result in experiment [4], in experiment [5] and in [7] was inactive.
Regarding `CC(C)OCCO`, the Potency entry in [1], in experiment [2], in experiment [3] and in experiment [6] was “inactive” in each case. The result in [4], in experiment [5] and in [7] was inactive.
As for `BrCCOc1ccccc1`, the Potency entry in experiment [1], in experiment [2], in experiment [3] and in experiment [6] was “inactive” in each case. Besides, the result in experiment [4], in experiment [5] and in experiment [7] was inactive.
For the molecule `COC(=O)c1ccccc1Cl`, the Potency entry in experiment [1], in [2], in [3] and in [6] was “inactive” in each case. The result in experiment [4], in experiment [5] and in experiment [7] was inactive.
Take `C=CC(=O)CC`: the Potency result in experiment [1], in [2], in experiment [3] and in experiment [6] was “inactive” each time. Further, the outcome in experiment [4], in experiment [5] and in experiment [7] was inactive.
For the molecule `CCCCCCCCCCCCCC(=O)OCC`, the Potency entry in experiment [1], in [2], in [3] and in experiment [6] was “inactive” in each case. Moreover, the outcome in experiment [4], in experiment [5] and in [7] was inactive.
For the molecule `C[Si](C)(C)O[Si](O)(O)O`, the Potency entry in experiment [1], in experiment [2], in [3] and in experiment [6] was “inactive” each time. For the same molecule, the outcome in [4], in experiment [5] and in [7] was inactive.
As to `CCCCCC(CC)OC(=O)CCCOc1ccc(Cl)cc1Cl` (stereo not given), the Potency entry in experiment [1], in [2], in experiment [3] and in experiment [6] was “inactive” each time. Further, the result in experiment [4], in experiment [5] and in experiment [7] was inactive.
In the case of `CCCCCCCCOCCC#N`, the Potency result in experiment [1], in [2], in [3] and in experiment [6] was “inactive” each time. Besides, the result in experiment [4], in experiment [5] and in [7] was inactive.
Consider `O=Cc1ccccc1S(=O)(=O)O`, for which the Potency result in [1], in [2], in [3] and in [6] was “inactive” in each case. The outcome in experiment [4], in [5] and in [7] was inactive.
On to `CCO/C=C1\N=C(c2ccccc2)OC1=O`, for which the Potency result in experiment [1], in experiment [2], in experiment [3] and in experiment [6] was “inactive” each time. Also, the result in experiment [4], in experiment [5] and in experiment [7] was inactive.
For `O=C(O)CCC(=O)Nc1ccc(S(=O)(=O)Nc2nccs2)cc1`, the Potency result in experiment [1], in experiment [2], in experiment [8] and in experiment [6] was “inactive” in each case. Also, the result in experiment [4], in [5] and in experiment [7] was inactive.
Regarding `CC/C=C\CCCCCCCCCCOC(C)=O`, the Potency result in experiment [1], in [3] and in experiment [6] was “inactive” each time. For the same molecule, the result in experiment [4], in [5], in experiment [9] and in [7] was inactive.
With `Cc1cc2c(cc1CC(=O)c1sccc1S(=O)(=O)Nc1onc(C)c1Cl)OCO2`, the Potency result in [1], in [3] and in experiment [6] was “inactive” throughout. Besides, the outcome in experiment [4], in experiment [5], in experiment [9] and in [7] was inactive.
Take `CCCCS`: the Potency entry in [2], in experiment [3] and in experiment [6] was “inactive” each time. The result in experiment [4], in experiment [5], in experiment [9] and in experiment [7] was inactive.
`N#CC1(N)CCCCC1`: the Potency result in [1], in experiment [2], in experiment [3] and in [6] was “inactive” throughout. Further, the outcome in [4], in [5] and in experiment [7] was inactive.
Take `Cc1cc(O)c(Cl)cc1C`: the Potency entry in [1], in [2] and in experiment [6] was “inactive” in each case. For the same molecule, the result in experiment [4], in experiment [5], in [9] and in experiment [7] was inactive.

For the origin of these results see PubChem BioAssay (Tox21).
